Screens: PubChem BioAssay, National Center for Advancing Translational Sciences (NCATS)
RORgamma inh: qHTS for inhibitors of ROR gamma transcriptional activity. Nuclear receptor ROR-gamma (Mus musculus), P51450. 310,000 compounds, 5.4% hits. Drosophila S2 Gal4-RORgamma UAS-luciferase reporter, 20 h. Potency, µM (highest dose often 53.6 µM), for inactives: at the highest dose activity change, negative = inhibition, usual class: inhibitors. AID 2551, 2010; further: potency means the concentration at half of the fitted maximal effect; on the % scale 0 is the no-effect control and ±100 the full control effect; nearly all actives have a fitted effect of over 60% in size
Target sequence (P51450 whole entry, looked up, the tested form may be a part): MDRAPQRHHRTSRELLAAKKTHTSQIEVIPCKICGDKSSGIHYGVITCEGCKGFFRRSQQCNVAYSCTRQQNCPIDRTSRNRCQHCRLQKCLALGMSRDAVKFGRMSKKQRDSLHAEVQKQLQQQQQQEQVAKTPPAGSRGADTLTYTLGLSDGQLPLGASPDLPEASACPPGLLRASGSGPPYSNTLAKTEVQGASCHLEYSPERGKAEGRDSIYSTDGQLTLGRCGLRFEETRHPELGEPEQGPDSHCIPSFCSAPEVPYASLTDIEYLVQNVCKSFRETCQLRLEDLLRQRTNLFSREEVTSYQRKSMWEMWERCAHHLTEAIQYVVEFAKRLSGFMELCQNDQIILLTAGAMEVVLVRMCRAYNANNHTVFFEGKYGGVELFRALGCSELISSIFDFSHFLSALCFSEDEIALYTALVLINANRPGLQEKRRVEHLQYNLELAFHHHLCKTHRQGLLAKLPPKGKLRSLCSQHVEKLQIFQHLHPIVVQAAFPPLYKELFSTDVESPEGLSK
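Read-out: Photinus luciferase luminescence; inhibitors lower reporter signal. Insect Schneider cells with Gal4-ROR gamma fusion under metallothionein promoter, UAS reporter; 700 uM final copper sulfate induction, 20 hr, ambient temperature.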
Chronic BCR inh: qHTS Assay to Find Inhibitors of Chronic Active B-Cell Receptor Signaling; Potency, µM (highest dose often 46.1 µM), without a hit: top-dose activity change, negative = inhibition, hits mostly inhibitors; AID 493014, 2011; ABC-DLBCL IkBa-CBG/CBR reporter, luminescence ratio, 4 h; 340,000 compounds, 0.05% hits; active means well fitted inhibition curve with a large enough effect in the signal ratio, with a control signal flat, not every such curve was filed as active; inconclusive means small, poorly fitted or top-dose-only effect, or effect the other way, or a change in a side signal; the % refers to the signal ratio;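 further: potency means the concentration at half of the fitted maximal effect; plate controls were basal doxycycline-induced cells for no effect and cells given 10 µM MG132 for full effect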
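Cell line TMD8 (human ABC DLBCL), stably expressing tet-inducible CBG68-IkBa fusion and CBR; IMDM/0.5% FBS; cpd up to 46 uM; dox induction, 4 h, 37C/5% CO2; dual luminescence; green/red ratio; MG132 control.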
MCF10A rerep: A quantitative high throughput screen for small molecules that induce DNA re-replication in MCF 10a normal breast cells; MCF 10A DNA re-replication, Hoechst nuclear intensity, 48 h; Potency, µM (doses to about 46.1 µM), without a hit: top-dose activity, positive = re-replication, actives largely listed as activators; 350,000 compounds, 2.9% hits; AID 624296, 2012; further: potency means the concentration at half of the fitted maximal effect; % of control where 0% means no effect; nearly all actives have a fitted effect of over 50% in size
VP16 counter: VP16 counterscreen qHTS for inhibitors of ROR gamma transcriptional activity; Drosophila S2 Gal4-VP16 UAS-luciferase, luminescence, 20 h; AID 2546, 2010; Potency, µM (doses to about 53.6 µM), for the others: at the top dose activity, negative = inhibition, most hits filed as inhibitors; 310,000 compounds, 3.5% hits;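 further: Gal4-VP16 expression switched on by copper sulfate through the metallothionein promoter; potency means the concentration at half of the fitted maximal effect; on the % scale 0 is the no-effect control and ±100 the full control effect; nearly all actives have a fitted effect of over 50% in size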
SW480 rereplic: A quantitative high throughput screen for small molecules that induce DNA re-replication in SW480 colon adenocarcinoma cells. 340,000 compounds, 1.8% hits. SW480 DNA re-replication, Hoechst DNA content imaging, 48 h. Potency, µM (doses to about 46.1 µM), inactives show top-dose re-replication activation, most hits filed as activators. AID 624297, 2012; further: potency means the concentration at half of the fitted maximal effect; % of control where 0% means no effect; nearly all actives have a fitted effect of over 55% in size
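First, 250 cells per well were seeded. Next, compound or vehicle (23 nL) was pinned in, plates sat 48 hr at 37 C. Finally Hoechst was added for 40 min before fluorescence scanning.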
Giardia kill: Small Molecules that selectively kill Giardia lamblia: qHTS; Giardia lamblia trophozoite viability; activity change, % at 7.66 µM, hits read low; 340,000 compounds, 0.15% hits; AID 540267, 2011; in the data active means activity change below about -80%; inconclusive means between about -30% and that limit;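 further: parasites exposed to compound for two days anaerobically before the ATP read; on the % scale 0 is the no-effect control and ±100 the full control effect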
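Luminescent ATP signal served as the viability read-out, measured 15-30 min after adding ATP detection reagent to trophozoites that had been incubated with compounds for 48 hrs at 37 deg C anaerobically at 100 cells/well.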
The depositor's hits bear a star; ? = inconclusive; . = no result given; [ ] = remark or other dose. Compounds with a hit are over-represented: about 8.3% of the library has one in this group of screens. Unless noted, the call rests on the fitted dose curve; in most records, active means well fitted curve in the direction sought with a large enough effect; inconclusive means small, poorly fitted or top-dose-only effect, or another doubt; inactive means no such curve, though single readings can be large; an effect the other way counts as inactive or inconclusive.

SMILES	RORgamma inh	Chronic BCR inh	MCF10A rerep	VP16 counter	SW480 rereplic	Giardia kill
Cc1ccc(NC(=O)N2CCc3ccccc32)cc1	?	?	4%	10µM*	3%	?
C[C@@H](NC(=O)c1nc[nH]c1C(=O)N[C@@H](Cc1ccccc1)C(=O)OCc1ccccc1)c1ccccc1	5.6µM*	1%	?	7.1µM*	7%	10
S=c1[nH]nc(COc2ccccc2)n1/N=C/c1ccc(Cl)cc1Cl	7.1µM*	11%	?	-21%	-1%	0
Nc1c(Cl)cc(C2=NCCn3c2c2ccccc2[n+]3[O-])cc1Cl	.	-26%	-2%	.	-18%	?
COc1ccc(Cn2cc(C(=O)c3ccccc3)c(=O)c3cc(OC)ccc32)cc1	0%	-3%	0%	-2%	-8%	8
c1coc(CNc2nc3nonc3nc2NCc2ccco2)c1	0%	?	15%	13µM*	-14%	6
Cc1cc([N+](=O)[O-])ccc1-c1ccc(C2Nc3ccccc3C(=O)N2O)o1 (centres undefined)	?	?	10µM*	0.71µM*	?	-2
CCOc1ccc(OCCOC(=O)CN(C)S(=O)(=O)c2ccc(NC(C)=O)cc2)cc1	.	0%	-2%	.	-9%	4
CCc1ccc2nc(N(CCN(C)C)C(=O)/C=C/c3cccs3)sc2c1	-41%	?	?	?	?	-15
CCc1nnc(NC(=O)c2ccc(S(=O)(=O)N(C)c3ccccc3)cc2)o1	0.45µM*	-4%	7%	0.56µM*	15µM*	-29
CCOc1ccc(Nc2cc(C)c3ccccc3n2)cc1	-5%	?	?	-21%	17%	2
CN1CCN(Cc2c(O)ccc3cc(-c4ccccn4)c(=O)oc23)CC1	1%	6%	23µM*	0%	9.2µM*	18
CCCS/C(N)=N/N=C/c1ccccc1O	0.63µM*	?	?	1.4µM*	?	-11
COc1ccc(OC)c(CN2CCC(C(=O)N3CCOCC3)CC2)c1	-14%	2%	?	-12%	0.52µM*	-10
O=C(CN(C(=O)c1csnn1)c1ccccc1F)NCc1ccccc1	-2%	3%	-3%	12%	-12%	-15
CCOc1ccc(-n2nnnc2SCC(=O)c2ccccc2)cc1	19%	?	4.1µM*	2%	?	-28
COc1cc(OC)c(OC)cc1/C=C1\CC(C)C/C(=C\c2cc(OC)c(OC)cc2OC)C1=O (centres undefined)	13%	?	16µM*	-21%	?	11
Cc1cc(C)c(CN2CCN(CCCn3cnc(C(=O)Nc4ccc(C)c(C)c4)n3)CC2)c(C)c1	.	.	?	.	7.3µM*	7
CC(C)(C)C(=O)Nc1ccc(C(=O)N/N=C/c2ccccc2OC(=O)c2ccc(Cl)cc2)cc1	5%	11%	12%	-4%	2.6µM*	-21
COc1ccc(C(=O)Nc2cccc(NC(=O)c3cccs3)c2)cc1	21%	?	2%	25%	-6%	1
CC1(C)SC2c3ccccc3C(=O)N2C1C(=O)O (centres undefined)	.	.	2%	.	-2%	-3
C=CCC(CC=C)(NC(=O)c1cccc(C)c1)c1ccccc1	12%[10 µM]	6%	26%	-2%	10%	0
COCCC(=O)N1CCCC(C(=O)c2ccc(Oc3ccccc3)cc2)C1 (centres undefined)	45%	-9%	7%	-10%	-1%	15
O=C(C=Cc1ccccc1)NCCNC(=O)C=Cc1ccccc1	.	.	-1%	.	-1%	-18
